DT40 TDP1 CPT: DT40-hTDP1 cell growth loss with CPT | AID 686979 | Potency, µM (series often up to 46.2 µM), actives largely listed as inhibitors | chicken DT40 Tdp1-/-;hTDP1 cells + 20 nM CPT, ATP luminescence, 48 h | 420,000 tested, 12% active; note: nearly all actives have a fitted effect of over 55% in size
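Cell growth measured by CellTiter-Glo luminescence after a minimum 48 h, 37 C compound exposure with 20 nM CPT in Tdp1-knockout DT40 cells stably expressing hTDP1, seeded 400/well; qHTS titration format.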
RORgamma inh: inhibitors of mouse ROR gamma transcriptional activity; P51450; Drosophila S2 Gal4-RORgamma UAS-luciferase reporter, 20 h; Potency, µM (titrated, usually from 53.6 µM), actives largely listed as inhibitors; 310,000 tested, 5.4% active; AID 2551; note: nearly all actives have a fitted effect of over 60% in size
Target sequence (P51450 whole entry, looked up, the tested form may be a part): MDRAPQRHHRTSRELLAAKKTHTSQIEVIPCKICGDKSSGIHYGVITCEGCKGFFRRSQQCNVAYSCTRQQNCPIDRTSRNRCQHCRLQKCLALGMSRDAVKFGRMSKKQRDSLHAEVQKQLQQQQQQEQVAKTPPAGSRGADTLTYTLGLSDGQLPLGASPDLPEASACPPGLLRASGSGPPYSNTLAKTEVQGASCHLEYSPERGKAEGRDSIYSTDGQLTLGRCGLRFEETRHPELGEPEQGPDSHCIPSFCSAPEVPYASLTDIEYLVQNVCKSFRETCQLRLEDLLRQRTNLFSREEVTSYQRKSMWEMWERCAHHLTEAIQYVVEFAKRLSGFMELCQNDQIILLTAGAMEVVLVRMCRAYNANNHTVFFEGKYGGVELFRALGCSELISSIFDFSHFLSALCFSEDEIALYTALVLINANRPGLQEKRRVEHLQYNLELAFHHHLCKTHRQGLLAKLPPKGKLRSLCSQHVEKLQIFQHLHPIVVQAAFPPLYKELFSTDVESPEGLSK
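In this cell-based reporter format, copper sulfate (700 uM final) drives Gal4–ROR gamma fusion expression from a metallothionein promoter in Drosophila Schneider cells; compounds preincubated 1 hr, reporter read after 20 hr at ambient temperature.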
TDP1 block: inhibitors of human tyrosyl-DNA phosphodiesterase TDP1; Q9NUW8; recombinant TDP1, AlphaScreen DNA substrate cleavage; Potency, µM (doses to about 130 µM), most hits filed as inhibitors; 350,000 tested, 0.28% active; AID 485290; note: nearly all actives have a fitted effect of over 40% in size
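Recombinant human Tdp1 (E. coli-expressed, 1 nM final) preincubated with compounds 15 min at room temperature, then 5'-biotin/3'-phosphotyrosine-FITC DNA substrate (15 nM final) added for 5 min. AlphaScreen beads (10 ug/ml final) added 10 min; cleavage lowers signal.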
VP16 counter: Gal4-VP16 reporter inhibition counter-screen. Drosophila S2 Gal4-VP16 UAS-luciferase, luminescence, 20 h. Potency, µM (doses to about 53.6 µM), usual class: inhibitors. 310,000 tested, 3.5% active;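 note: Gal4-VP16 expression switched on by copper sulfate through the metallothionein promoter; nearly all actives have a fitted effect of over 50% in size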
DT40 TDP1 no CPT: qHTS for Inhibitors of human tyrosyl-DNA phosphodiesterase 1 (TDP1): qHTS in cells in absence of CPT | DT40 Tdp1-/- hTDP1 cells, no CPT, ATP luminescence, 48 h | Potency, µM (titrated, usually from 46.2 µM), actives largely listed as inhibitors | 420,000 tested, 15% active | AID 686978, 2013; note: nearly all actives have a fitted effect of over 55% in size
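Compound effects on proliferation are scored in DT40 Tdp1-/-;hTDP1 cells in the absence of CPT. ATP levels (CellTiter-Glo luminescence) are recorded after a ≥48 hr, 37 °C incubation.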
A number is an active result; n = inactive; u = inconclusive; x = not tested or not shown; [ ] = dose if it differs, or a comment. Most compounds without a hit are left out; they make up all but 19% or so of the library. Calls come from the whole dose curve; as a rule, active = well fitted curve in the direction sought with a large enough effect; inconclusive = small, poorly fitted or top-dose-only effect, or another doubt; inactive = no such curve, though single readings can be large; an effect the other way counts as inactive or inconclusive.

SMILES | DT40 TDP1 CPT | RORgamma inh | TDP1 block | VP16 counter | DT40 TDP1 no CPT
CCN(CC)S(=O)(=O)c1cc(NC(=O)Cn2cnc3ccccc3c2=O)ccc1C | u | n | n | n | u
O=C(O)c1ccccc1-c1ccc(/C=C2\SC(=O)N(c3ccccc3)C2=O)o1 | n | n[1.91 µM] | x | n | n
C=CCn1c(O)c(N=NC(=O)OCC)c2ccccc21 | u | n | n | u | u
COC(=O)[C@@]12C[C@@H](CC(=O)NCc3ccccc3)C(=O)N(Cc3ccco3)C1=CCC(C)(C)C2 | 18µM | x | x | x | u
COCCn1c(C2CCCCC2)nc2sc3ccccc3c(=O)c2c1=O | u | n | n | n | 23.1µM
COc1ccc(C2=NN(C(=O)c3cccs3)C(c3ccc(OC)cc3)C2)cc1 (configuration not stated) | u | n | n | n | 18µM
CCn1nc(NC(=O)c2ccncc2)c2cc3ccc(C)cc3nc21 | n | n | n | n | n
COc1ccc(C(=O)Cn2nc(CNc3ccc(Br)cc3)[n+]3c2CCCCC3)cc1 | 3.66µM | u | n | n | 2.59µM
COc1cc(C2CC(=O)N(c3ccc(C)cc3)C(=O)C2)cc(OC)c1OC | 1.84µM | n | n | n | 1.84µM
C/C(=N\NC(=S)NC1CCCCC1)c1ccc(Cl)c(Cl)c1 | u | 1.4µM | x | 2.8µM | n
O=C(Nc1ccccc1C(=O)Nc1ccncc1)c1ccccc1 | n | n | n | n | n
CCOC(=O)c1cc(S(=O)(=O)N2CCN(c3ccccc3)CC2)[nH]n1 | u | x | n | x | u
CCc1ccccc1NC(=O)CNC(=O)c1cc(C2CC2)nc2c1cnn2C(C)C | u | x | n | x | u
O=C(Nc1cccc(-c2nnc(-c3ccco3)o2)c1)c1ccccc1 | u | n | n | n | u
Cc1cc(C(C)(C)C)oc1C(=O)N(CC(=O)NC1CCCC1)c1c(C)cccc1C | 11.6µM | n | n | n[0.365 µM] | 5.17µM
COc1cc2c(cc1OC)C1CC(=O)C(CC(C)C)CN1CC2 (configuration not stated) | n | n | n | n | n
Cc1cccc(NC(=O)c2c(NC(=O)c3cccs3)sc3c2CCC(C)C3)c1 (configuration not stated) | 23.1µM | x | n[12.3 µM] | x | 10.3µM
CC1CCCN(CC(=O)Nc2ccc(S(=O)(=O)N3C(C)CCCC3C)cc2)C1 (configuration not stated) | u | x | x | x | 16µM
COc1ccc(OC)c(NC(=O)C(=O)NCc2ccncc2)c1 | n | n | n | n | n
CCOP(=O)(OCC)c1nc(-c2cccc3ccccc23)oc1NCc1ccc(OC)cc1 | u | n | n | n | u
COc1ccc(-c2nc3c4ccccc4ccn3c2CN2CCCCC2)cc1OC | u | u | x | n | u
O=C(COC(=O)/C=C/c1ccc(Cl)cc1Cl)Nc1cc(C(F)(F)F)ccc1N1CCOCC1 | n | n | n | n | n
Cn1c(=O)c2cc(NC(=O)CCc3cccnc3)ccc2n1Cc1ccc(F)cc1 | 16.4µM | x | x | x | u
CC1CCc2c(sc3nnn(Cc4ccccc4Cl)c(=O)c23)C1 (configuration not stated) | u | x | n | x | 21µM
O=C1OC[C@@H]2CCCN2C(=O)[C@@H](CC(=O)N(CCO)Cc2ccccc2)C/C=C\C[C@H]1Cc1ccc(F)cc1 | u | x | n | x | 15µM
COc1ccc(NC(=O)C2CC(=O)N/C(=N/NC(=O)c3ccc(Cl)cc3)S2)cc1 (configuration not stated) | n | 1.3µM | n | n | n
Cc1ccc(-n2ncc3c(NCCc4ccccc4)ncnc32)cc1Cl | u | x | n | x | u
CCCN(CCC)Cc1c(C(=O)N/N=C/c2ccc(Br)cc2)nnn1-c1nonc1N | n | n | n | n | n

High-throughput results deposited in PubChem BioAssay by National Center for Advancing Translational Sciences (NCATS).
